Where “and” joins values, the source holds several entries; their conditions need not be identical. Identical values can stand only once. For some assays here: Entries with a potency or affinity are not part of this list. Where a structure was tested more than once in an assay, its records may differ in their call. Calls of active or inactive are those of the source. Unless noted, how the calls were made is not given here.
Key:
[1] = antimalarial activity against Dd2 strain (AID 2302;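 active means growth inhibition above 50% at the single 2 µM test dose, taken to imply half-maximal potency below 2 µM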;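 further: 0% = DMSO untreated growth and 100% = chloroquine plus artemisinin killed control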); conditions: P. falciparum Dd2 in RBCs, LDH growth readout, 72 h; at 2 µM; stronger effect = higher value
[2] = HepG2 cytotoxicity, primary screen, cytotoxicity control for P. falciparum antimalarial project, cell-based, ATP luminescence (AID 2303;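 active means inhibition above 50%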;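 further: 0% = DMSO wells and 100% = digitonin-killed cells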); conditions: HepG2 viability, 24-48 h, at 10 µM, stronger effect = higher value
[3] = target: L-lactate dehydrogenase (Plasmodium falciparum (isolate CDC / Honduras)) (UniProt Q27743); experiment: PfLDH activity inhibition – cell lysate, 3D7 strain, counter-screen for P. falciparum growth inhibition project (AID 2304);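 further: 0% = vehicle and 100% = reference inhibitor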; conditions: P. falciparum 3D7 crude extract, LDH APAD/NBT absorbance; at 2 µM; stronger effect = higher value
L-lactate dehydrogenase (Plasmodium falciparum (isolate CDC / Honduras)), sequence (Q27743 whole entry, looked up): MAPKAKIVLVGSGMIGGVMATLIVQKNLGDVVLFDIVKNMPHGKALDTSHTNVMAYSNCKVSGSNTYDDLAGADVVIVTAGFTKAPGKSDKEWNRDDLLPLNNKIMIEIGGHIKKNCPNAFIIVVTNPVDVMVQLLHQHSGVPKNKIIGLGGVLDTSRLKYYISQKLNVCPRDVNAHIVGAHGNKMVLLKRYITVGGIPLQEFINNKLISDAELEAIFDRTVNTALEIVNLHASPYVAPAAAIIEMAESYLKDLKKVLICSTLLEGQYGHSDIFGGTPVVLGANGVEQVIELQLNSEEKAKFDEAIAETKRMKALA

[4] = inhibition of 3D7 malaria parasite growth – strain 3D7 (AID 2306);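 further: 0% = DMSO wells and 100% = chloroquine plus artemisinin control wells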; conditions: P. falciparum 3D7 erythrocytic growth, LDH absorbance, 72 h; at 2 µM; stronger effect = higher value
[5] = target: Calcium-dependent protein kinase 1 (Plasmodium falciparum (isolate 3D7)) (UniProt P62344); experiment: PfCDPK1 kinase inhibitors, biochemical, TCAMS library (AID 1159585; cut-off not given, nearly all actives have IC50 up to about 0.98 µM;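 further: inhibitors leave more ATP so luminescence rises with inhibition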); conditions: recombinant PfCDPK1, Kinase-Glo ATP depletion luminescence
Calcium-dependent protein kinase 1 (Plasmodium falciparum (isolate 3D7)), sequence (P62344 whole entry, looked up): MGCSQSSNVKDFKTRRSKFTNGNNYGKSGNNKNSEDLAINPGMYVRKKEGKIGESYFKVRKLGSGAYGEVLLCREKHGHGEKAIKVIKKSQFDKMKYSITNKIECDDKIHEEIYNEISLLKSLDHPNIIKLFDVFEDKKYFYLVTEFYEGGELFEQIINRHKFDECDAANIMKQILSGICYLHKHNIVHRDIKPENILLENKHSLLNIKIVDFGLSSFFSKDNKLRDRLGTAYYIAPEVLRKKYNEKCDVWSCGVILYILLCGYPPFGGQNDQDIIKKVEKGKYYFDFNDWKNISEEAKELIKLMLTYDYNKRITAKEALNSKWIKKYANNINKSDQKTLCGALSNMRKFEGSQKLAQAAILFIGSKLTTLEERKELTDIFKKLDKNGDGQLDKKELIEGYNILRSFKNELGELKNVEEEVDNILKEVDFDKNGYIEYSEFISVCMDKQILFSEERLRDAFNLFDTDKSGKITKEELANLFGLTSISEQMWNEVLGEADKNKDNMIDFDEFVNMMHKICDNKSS

[6] = target: Plasmodium falciparum protein kinase 6 (PK6, PF3D7_1337100) (UniProt Q8IDW1); experiment: PfPK6 kinase inhibitors, biochemical, TCAMS library (AID 1159586); conditions: recombinant PfPK6, Kinase-Glo ATP depletion luminescence
Plasmodium falciparum protein kinase 6 (PK6, PF3D7_1337100), sequence (Q8IDW1 1-305): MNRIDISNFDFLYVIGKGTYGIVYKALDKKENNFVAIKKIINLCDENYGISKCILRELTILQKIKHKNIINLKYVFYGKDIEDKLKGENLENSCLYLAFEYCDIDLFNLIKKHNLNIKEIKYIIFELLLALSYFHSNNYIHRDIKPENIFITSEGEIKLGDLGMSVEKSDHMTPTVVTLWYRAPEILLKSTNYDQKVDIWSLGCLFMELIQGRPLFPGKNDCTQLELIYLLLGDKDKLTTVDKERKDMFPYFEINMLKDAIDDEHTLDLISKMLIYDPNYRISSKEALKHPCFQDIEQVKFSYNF

[7] = target: Protein kinase 7 (PK7), Plasmodium falciparum 3D7 (PF3D7_0213400) (UniProt Q7YTF7); experiment: inhibition of Plasmodium PK7 catalytic activity – biochemical, TCAMS antimalarial set, Kinase-Glo luminescence (AID 1159587); conditions: recombinant PfPK7, Kinase-Glo ATP depletion luminescence
Protein kinase 7 (PK7), Plasmodium falciparum 3D7 (PF3D7_0213400), sequence (Q7YTF7 1-343): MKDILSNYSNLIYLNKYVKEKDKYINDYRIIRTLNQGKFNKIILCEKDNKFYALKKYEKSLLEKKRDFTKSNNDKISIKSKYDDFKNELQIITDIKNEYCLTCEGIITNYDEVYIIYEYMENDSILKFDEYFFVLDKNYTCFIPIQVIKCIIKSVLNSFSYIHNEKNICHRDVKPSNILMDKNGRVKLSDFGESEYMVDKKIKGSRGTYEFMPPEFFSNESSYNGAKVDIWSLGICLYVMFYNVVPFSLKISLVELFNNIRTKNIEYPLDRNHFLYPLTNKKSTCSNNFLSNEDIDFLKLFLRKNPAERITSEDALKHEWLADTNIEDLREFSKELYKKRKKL

[8] = target: Calcium-dependent protein kinase 4 (Plasmodium falciparum (isolate 3D7)) (UniProt Q8IBS5); experiment: PfCDPK4 kinase inhibitors, biochemical, TCAMS library (AID 1159588; cut-off not given, nearly all actives have IC50 up to about 0.91 µM); conditions: recombinant PfCDPK4, Kinase-Glo ATP depletion luminescence
Calcium-dependent protein kinase 4 (Plasmodium falciparum (isolate 3D7)), sequence (Q8IBS5 whole entry, looked up): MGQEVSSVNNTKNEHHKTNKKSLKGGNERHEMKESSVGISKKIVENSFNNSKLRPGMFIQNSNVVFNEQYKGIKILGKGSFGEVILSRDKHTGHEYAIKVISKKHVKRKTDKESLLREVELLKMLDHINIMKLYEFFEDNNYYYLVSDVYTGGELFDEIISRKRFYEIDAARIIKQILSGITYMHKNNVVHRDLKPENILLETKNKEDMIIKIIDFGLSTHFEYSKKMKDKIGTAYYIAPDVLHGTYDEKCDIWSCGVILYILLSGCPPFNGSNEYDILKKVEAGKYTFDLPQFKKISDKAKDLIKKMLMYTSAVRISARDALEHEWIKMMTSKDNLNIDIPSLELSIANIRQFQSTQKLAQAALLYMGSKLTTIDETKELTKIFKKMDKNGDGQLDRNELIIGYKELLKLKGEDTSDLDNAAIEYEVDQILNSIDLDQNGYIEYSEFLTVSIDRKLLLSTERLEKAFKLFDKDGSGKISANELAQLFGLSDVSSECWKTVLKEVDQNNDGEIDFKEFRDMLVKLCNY

c1ccc2c(NCCCCCCNc3c4c(nc5ccccc35)CCCC4)c3c(nc2c1)CCCC3
active: growth inhibition [1] 51% | inhibition [2] 90% | growth inhibition [4] 100%
inactive: inhibition [3] 3% | outcome [5] | outcome [6] | outcome [7] | outcome [8]

C=C[C@H]1CN2CC[C@H]1C[C@H]2[C@H](OS(=O)(=O)O)c1ccnc2ccccc12
inactive: growth inhibition [1] 15% | inhibition [2] 8% | inhibition [3] 5% | outcome [5] | outcome [6] | outcome [7] | outcome [8]
active: growth inhibition [4] 99%

O=C1NCN(c2ccc(O)cc2)C12CCN(CCCC(c1ccc(F)cc1)c1ccc(F)cc1)CC2
inactive: growth inhibition [1] 34% | inhibition [2] 20% | inhibition [3] 2% | outcome [5] | outcome [6] | outcome [7] | outcome [8]
active: growth inhibition [4] 94%

O=C(/C=C/c1ccc(C(F)(F)F)cc1)NC1CCC(CN2CCC(c3c[nH]c4ccccc34)CC2)CC1 (stereo unspecified)
inactive: inhibition [3] -2% and -3% | outcome [5] | outcome [6] | outcome [7] | outcome [8]
active: growth inhibition [1] 97% and 100% | growth inhibition [4] 98% and 101%
42% (inactive) and 73% (active): inhibition [2]

COCCNCc1ccc(-c2ccc(CN(C(=O)NC3CCCCC3)C3CCN(Cc4ccccc4)CC3)cc2)cc1
active: growth inhibition [1] 84% | growth inhibition [4] 94%
inactive: inhibition [2] 29% | inhibition [3] -1% | outcome [5] | outcome [6] | outcome [7] | outcome [8]

COc1ccc2[nH]cc(C3=CCN(C[C@H]4C[C@@H]4C(=O)c4ccccc4)CC3)c2n1
inactive: inhibition [2] 22% | inhibition [3] -8% | outcome [5] | outcome [6] | outcome [7] | outcome [8]
active: growth inhibition [1] 93% | growth inhibition [4] 95%

COc1ccc(CCNCc2ccc3c(C)cc(N)nc3c2)cc1
inactive: inhibition [2] 12% | inhibition [3] 0% | outcome [5] | outcome [6] | outcome [7] | outcome [8]
active: growth inhibition [1] 69% | growth inhibition [4] 101%

Clc1ccc2nccc(N3CCC(CN4CCC(c5c[nH]c6ccccc56)CC4)CC3)c2c1
active: growth inhibition [1] 81% | growth inhibition [4] 101%
inactive: inhibition [2] 46% | inhibition [3] 4% | outcome [5] | outcome [6] | outcome [7] | outcome [8]

CC[C@H]1CN2CC[C@H]1C[C@H]2[C@H](O)c1cc(-c2ccc3ccccc3c2)nc2ccc(OC)cc12
inactive: inhibition [2] 49% | inhibition [3] -3% | outcome [5] | outcome [6] | outcome [7] | outcome [8]
active: growth inhibition [1] 99% | growth inhibition [4] 99%

O=C(/C=C/c1ccc(F)c(C(F)(F)F)c1)N1CCC(CN2CCC(c3c[nH]c4ccccc34)CC2)CC1
active: growth inhibition [4] 98%
inactive: growth inhibition [1] 1% | inhibition [2] 23% | inhibition [3] 2% | outcome [5] | outcome [6] | outcome [7] | outcome [8]

CC[C@H]1CN2CC[C@@H]1C[C@H]2[C@H](O)c1cc(N2CCC(O)CC2)nc2ccc(OC)cc12
inactive: inhibition [2] 15% | inhibition [3] 3% | outcome [5] | outcome [6] | outcome [7] | outcome [8]
active: growth inhibition [1] 92% | growth inhibition [4] 99%

CNC(=O)c1ccc2[nH]cc(C3CCN(CC4CCN(C(=O)/C=C/c5ccc(Cl)c(Cl)c5)CC4)CC3)c2c1
active: growth inhibition [1] 88% | growth inhibition [4] 100%
inactive: inhibition [2] 3% | inhibition [3] 1% | outcome [5] | outcome [6] | outcome [7] | outcome [8]

CCCc1c(C(=O)NC2CCC(CN3CCC(c4c[nH]c5ccccc45)CC3)CC2)cnn1-c1ccccc1 (stereo unspecified)
inactive: growth inhibition [1] 7% | inhibition [2] 33% | inhibition [3] -1% | outcome [5] | outcome [6] | outcome [7] | outcome [8]
active: growth inhibition [4] 92%

COc1ccc(C=CC(=O)NC2CCC(CN3CCC(c4c[nH]c5ccccc45)CC3)CC2)cc1 (stereo unspecified)
inactive: inhibition [2] 13% and 30% | inhibition [3] -6% and -7% | outcome [5] | outcome [6] | outcome [7] | outcome [8]
active: growth inhibition [1] 60% and 61% | growth inhibition [4] 100%

Cc1cccc2c(C3CCN(CC4CCC(NC(=O)/C=C/c5ccc(Cl)c(Cl)c5)CC4)CC3)c[nH]c12 (stereo unspecified)
active: inhibition [2] 97% | growth inhibition [4] 92%
inactive: growth inhibition [1] 49% | inhibition [3] -4% | outcome [5] | outcome [6] | outcome [7] | outcome [8]

O=C(NC1CCC(CN2CCC(c3c[nH]c4ccccc34)CC2)CC1)c1cn(Cc2ccccc2)c2ccccc12 (stereo unspecified)
inactive: growth inhibition [1] 48% | inhibition [3] -3% | outcome [5] | outcome [6] | outcome [7] | outcome [8]
active: inhibition [2] 84% | growth inhibition [4] 91%

CC(Cc1ccc(NC(=O)CCCc2ccccc2)cc1)NCCc1cccc(Cl)c1 (stereo unspecified)
active: growth inhibition [4] 94%
inactive: growth inhibition [1] 3% | inhibition [2] 12% | inhibition [3] -5% | outcome [5] | outcome [6] | outcome [7] | outcome [8]

O=C(/C=C/c1ccc(O)cc1)NC1CCC(CN2CCC(c3c[nH]c4ccccc34)CC2)CC1 (stereo unspecified)
inactive: inhibition [2] 21% | inhibition [3] -7% | outcome [5] | outcome [6] | outcome [7] | outcome [8]
active: growth inhibition [1] 51% | growth inhibition [4] 99%

O=C(NC1CCC(CN2CCC(c3c[nH]c4ccccc34)CC2)CC1)c1cc2ccccc2s1 (stereo unspecified)
43% (inactive) and 68% (active): growth inhibition [1]
inactive: inhibition [2] 44% | inhibition [3] 4% and 5% | outcome [5] | outcome [6] | outcome [7] | outcome [8]
active: growth inhibition [4] 98% and 101%

O=C(COc1ccc(Cl)cc1)N1CCC(CN2CCC(c3c[nH]c4ccccc34)CC2)CC1
active: growth inhibition [4] 89%
inactive: growth inhibition [1] 13% | inhibition [2] 48% | inhibition [3] 1% | outcome [5] | outcome [6] | outcome [7] | outcome [8]

CC[C@H]1CN2CC[C@H]1C[C@H]2[C@@H](O)c1cc(OCCCN(C)C)nc2ccc(OC)cc12
active: growth inhibition [4] 99%
inactive: growth inhibition [1] 8% | inhibition [2] -7% | inhibition [3] -2% | outcome [5] | outcome [6] | outcome [7] | outcome [8]

CC(=O)C1(c2ccccc2)CCN(CCC(NC(=O)c2cc(C(F)(F)F)cc(C(F)(F)F)c2)c2ccc(Cl)c(Cl)c2)CC1 (stereo unspecified)
inactive: inhibition [2] 9% | inhibition [3] 2% | outcome [5] | outcome [6] | outcome [7] | outcome [8]
active: growth inhibition [1] 82% | growth inhibition [4] 91%

OC1(CNCc2ccccc2)CCN(CCc2c[nH]c3ccc(F)cc23)CC1
inactive: growth inhibition [1] 4% | inhibition [2] 39% | inhibition [3] -2% | outcome [5] | outcome [6] | outcome [7] | outcome [8]
active: growth inhibition [4] 100%

O=C(Nc1cc(C(F)(F)F)cc(C(F)(F)F)c1)N1CCC(CN2CCC(c3c[nH]c4ccccc34)CC2)CC1
inactive: inhibition [2] 42% | inhibition [3] -1% | outcome [5] | outcome [6] | outcome [7] | outcome [8]
active: growth inhibition [1] 99% | growth inhibition [4] 100%

Cc1cc(C)c(CC(C)NCC(O)c2cccc(C(F)(F)F)c2)c(C)c1 (stereo unspecified)
active: growth inhibition [1] 99% | growth inhibition [4] 100%
inactive: inhibition [2] 0% | inhibition [3] 5% | outcome [5] | outcome [6] | outcome [7] | outcome [8]

Oc1ccc(Cl)cc1CN1CCC(CCOC(c2ccccc2)c2ccc(Cl)cc2)CC1 (stereo unspecified)
active: growth inhibition [1] 100% | growth inhibition [4] 98%
inactive: inhibition [2] 32% | inhibition [3] 2% | outcome [5] | outcome [6] | outcome [7] | outcome [8]

O=C(NCCCCN1CCC(c2ccc3c(c2OCCO)CCCC3)CC1)c1sc(-c2ccc(C(F)(F)F)cc2)nc1CO
inactive: growth inhibition [1] 20% | inhibition [2] 37% | inhibition [3] -6% | outcome [5] | outcome [6] | outcome [7] | outcome [8]
active: growth inhibition [4] 95%

CNCCCN(C)C(=O)Oc1c(Br)c(C)nc(C)c1-c1ccc(Oc2ccc(OC(F)(F)F)cc2)cc1
active: growth inhibition [1] 96% | growth inhibition [4] 96%
inactive: inhibition [2] 17% | inhibition [3] 3% | outcome [5] | outcome [6] | outcome [7] | outcome [8]

O=C(NC1CCC(CN2CCC(c3c[nH]c4ccccc34)CC2)CC1)c1cc(-c2cccc(Cl)c2)n(-c2ccc(Cl)cc2Cl)n1 (stereo unspecified)
inactive: growth inhibition [1] 25% | inhibition [3] -5% | outcome [5] | outcome [6] | outcome [7] | outcome [8]
active: inhibition [2] 53% | growth inhibition [4] 81%

CC(=O)N(Cc1ccccc1-c1cccc(CNCc2ccc3c(c2)OCO3)c1)C1CCN(Cc2ccccc2)CC1
inactive: growth inhibition [1] 44% | inhibition [2] 17% | inhibition [3] -3% | outcome [5] | outcome [6] | outcome [7] | outcome [8]
active: growth inhibition [4] 85%

OC(CNCc1ccccc1OC(F)F)c1cccc(C(F)(F)F)c1 (stereo unspecified)
active: growth inhibition [1] 52% | growth inhibition [4] 97%
inactive: inhibition [2] 2% | inhibition [3] -2% | outcome [5] | outcome [6] | outcome [7] | outcome [8]

CCCc1cc([C@@H](O)[C@@H]2C[C@@H]3CCN2C[C@@H]3CC)c2ccccc2n1
active: growth inhibition [1] 57% | growth inhibition [4] 100%
inactive: inhibition [2] 9% | inhibition [3] 2% | outcome [5] | outcome [6] | outcome [7] | outcome [8]

O=P(O)(O)Oc1c(Br)cc(Br)cc1-c1cc(Br)cc(Br)c1O
active: growth inhibition [4] 97%
inactive: growth inhibition [1] -2% | inhibition [2] 10% | inhibition [3] -4% | outcome [5] | outcome [6] | outcome [7] | outcome [8]

O=C(/C=C/c1ccccc1Cl)NC1CCC(CN2CCC(c3c[nH]c4ccccc34)CC2)CC1 (stereo unspecified)
35% (inactive) and 51% (active): growth inhibition [1]
inactive: inhibition [2] 33% and 41% | inhibition [3] -2% and 3% | outcome [5] | outcome [6] | outcome [7] | outcome [8]
active: growth inhibition [4] 99% and 100%

C/C=C1/CN2CC[C@H]1C[C@H]2[C@H](O)c1ccnc2ccc(O)cc12
inactive: growth inhibition [1] 11% | inhibition [2] -2% | inhibition [3] -3% | outcome [5] | outcome [6] | outcome [7] | outcome [8]
active: growth inhibition [4] 99%

CC[C@H]1CN2CC[C@H]1C[C@H]2[C@H](O)c1cc(-c2ccc(F)cc2C)nc2ccc(OC)cc12
active: growth inhibition [1] 100% | growth inhibition [4] 99%
inactive: inhibition [2] -2% | inhibition [3] -3% | outcome [5] | outcome [6] | outcome [7] | outcome [8]

CCCCCC(C)C(C)c1cc(O)c2c(c1)OC(C)(C)c1cnccc1-2 (stereo unspecified)
active: growth inhibition [1] 74% | growth inhibition [4] 94%
inactive: inhibition [2] 7% | inhibition [3] -3% | outcome [5] | outcome [6] | outcome [7] | outcome [8]

Reference: PubChem BioAssay
